According to PubChem BioAssay AID1508600 (Functional Genomics Laboratory (NCATS/FGL), 2020):
Hit rate of the full screen: of about 53,000 sequences, about 3,700 (7%) were called active.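 Rule for the calls: active = gene knockdowns whose robust z-score for IL-1 alpha signal is at least 2 or at most -2, so actives lie on both sides; inactive = the rest.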 The entries come from a sample that favours actives as a whole.

Experiment: Components of the Cytosolic LPS Sensing Pathway: Gene Identification via Genome-wide siRNA Screen;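 note: robust z of the log signal after scaling to non-targeting control siRNA wells of the plate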
Conditions: RAW264.7 macrophages, IL-1a HTRF, actives lie on both sides, screened at 100 nM (by protocol), cells primed 5 h with Pam3CSK4 first
Outline: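 RAW264.7; siRNA 100 nM final, RNAiMAX, 48h 37 degrees C; Pam3CSK4 5 h; LipidA + TransIT-TKO 24 h; IL-1a HTRF; CellTiter-Glo viability; robust z vs negative-control median.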

z-score, inactive:
CGUGAUGAAUGAGAAUAACTT against Maea 0.584
CCAACAUCUAGAGAGUCUGTT against Olfr1031 -1.36
GCCACGAAAAGAAGAGAAUTT against Vpreb2 1.08
GCCGCACCGAAAGUGAAAUTT against Copz2 -0.391
GGAUGUUAAAGCCAUAUACTT against Msh6 -0.788
GCCUAAGAGUUUCAAUAAGTT against Tgtp1 -1.21
GGCUGAGAAACUGGAUGAATT against Rem1 -0.143
CCACGUAGGUAAGUGUAGGTT against Oard1 0.81
GCCCUUGCACUAUUUUUCCTT against Olfr1218 0.902
CCUGGCUGUAAUCACCAUCTT against Olfr1160 0.953
GGUAAUGUACCUAAUAUUGTT against Cnn1 0.307
GCACAUGCAUGGCUCUAAGTT against Hinfp 0.779
GGCCAGACCUUUGUGAAUGTT against Ctse -1.96
GCACAAGUCUAAACAGCUGTT against Fermt1 0.494
GCCAGUUUGUGUGCAAAAATT against Lrp1 -0.551
GGUGCAUUUAUGUAUUUCCTT against Olfr916 -1.76
CGGGAAGCUAUCAUCAAAATT against Rgs13 0.12
GCUCUUUCUAGCCCUUCCCTT against Spry3 -0.915
GGAUUUGAGUUGAAGCGUGTT against Zscan20 -0.129
GGCAGUCUUAUAAUUCAUCTT against Zfp944 -1.08
GCGUGGAUAGUUUCACAGCTT against Fbp1 -0.142
CCACUGUGCUCAAUUUGCATT against Slc9a2 -0.372
GCUCUAUUUGACCACCUCATT against Gdpd1 -0.898
GGACGAUUCCCAGUUUCUGTT against Phf1 1.25
GGUGGCUCAGAAAUCCUAUTT against Rbpjl -0.206
GGAAGAAAGAAUUGAACUUTT against Add3 1.02
CCCUAUGAGCAAAUCACAUTT against Ppp3cc -0.499
GGAGUCUUGGAAAAAAGGCTT against Rep15 -1.65
CGGGUUCUACUAUCAUGCATT against Ltbp4 0.259
GGUUUAUGAGCUCUACGCCTT against Tmem11 -0.843
GGAAGACAUACUGUUGAAATT against Mettl23 -0.147
CCAGCUAGUGAUGUCAAAATT against Bri3bp -0.0406
GGAAGACAAGGUUUUAGCUTT against Ulbp1 1.92
GCACUACCACUGUCAGCAATT against Ldb3 -0.734
GGUUGGACAACAUAAUAAGTT against Riox2 1.17
GGAUGUGUUACUUACCAAATT against Map4 0.607
CCUAUUACUCAAACACAGATT against Arl5b -0.257
GGAGUUGUGAAUUUCUCGUTT against Sri -0.198
GGCUAAAGCGAAAAAAAAGTT against Msl3 -0.114
GGAUAUCACCCACAAUAAATT against Vps28 -0.653
GCAACAACCACCAAAUCUATT against Prol1 -1.53
GGAACUCACGCACAUAUUUTT against Net1 -0.483
GGUGCUACCUCUAGAUAUUTT against Utp3 1.96
GGAAGAAAAAGAUGAGAAATT against Hrc 0.394
GCUGGCUUCAUUUUACUUATT against Degs1 0.126
GGUCACUGAAUUGUCAAUCTT against Polr3h 0.773
GGACAGGAAGGUCAUCCCUTT against Sntb2 -0.568
CGUACCAUGGUCAAGACGUTT against Tpcn1 0.692
GGGAUAACACUCCUGUUUUTT against F630111L10Rik -1.06
GGUCAAAACAUGUUGAAGGTT against B330016D10Rik 0.15
GGAAGGUGUUCGUAGAGAATT against Mad2l1 0.0941
CCUCAUCGACAUAAUGAUUTT against Samhd1 -0.0182
CCCUAAGGAGUUUUGCGUUTT against Ikzf4 1.58
GGUAAUAGGAGAUACUGUGTT against Gzme 0.624
GGGUUCUAGGUUGUUUAUGTT against C2cd4c -1.74
CCCAUCAUCUUCCCAUUCGTT against Olfr146 -0.204
GCAAAUAAUGAGGUCCAGATT against Rbms2 -0.377
GGAUUUUGUUUCAGGUGGATT against Itgb8 1.78
GGAAUUAGUCUCCAAAUAUTT against Sh2d1b1 0.604
GGAGGAAAGUUGUAUUUGATT against Nudt7 0.148
GGAAAGAACAACAAAGGAGTT against Snx9 0.84
CCAUCUUGAAGAUUCGUUCTT against Olfr486 -1.24
GGUCCGAUAUCUGAGUCUCTT against Hic1 0.471
GGAAUGGUUUUAUUUUUGGTT against Noa1 -0.0245
GGGAGAGUCAAAAAAAGAUTT against Khdrbs1 -0.536
GGACUCAGAUAUCUUUCAGTT against Adck1 -0.328
GGAUGAGGAGGAUACAAAGTT against Eif3c 0.228
GCCAACAGUACUUUGUUAATT against Chordc1 0.589
GCUGACCAUUUUGAUGCCCTT against Adi1 -0.0381
GCUGCUUUGGGCACAAGAUTT against Nppb 0.428
CCUUCUUGAAAACUCCAAGTT against Lum -0.862
GGUCCUACUUACUACUGCCTT against Fam83h 0.265
GGAAAUCACCAUGCCCUCUTT against S100a8 -0.0382
GCACAGAGUCUAGUGUUUATT against Ube2j2 0.325
GCAACGUGGUCAUCAAUCUTT against Ndufa9 -0.743
GGCUCACAAUUGCUGUGUATT against Psg23 -0.566
CCAAACAAUGUUGUUUAGGTT against Rilpl1 -0.965
GGGCCCGAUGAAGCAAAAATT against Hnrnpr -1.49
GGCAGAACACCUUCUUAGUTT against Dars2 -0.425
GGGAUGUUUUGUUUUUAACTT against Mlc1 0.384
GCACAAGACUAACAAUACGTT against Sptbn2 -1.26
GGUAAUAAACGGUAAAUUGTT against B430306N03Rik -0.763
GGAGGAAAACAAACCACAGTT against Tpbpa 0.0817
GGCAAAGCUGUCUUAGAGGTT against Mettl23 -1.35
GCCUGAUACCUUGAAGGAATT against Qpctl -0.382
GGUCUGAGCUUCCAAUAACTT against Reep5 0.183
GGCCAGUCCAAAGACCAUCTT against Hsd3b7 1.95
GGAACAAGGAAGUUAAGGATT against Olfr1044 0.251
CCUCCUCUCUGUUUUCUACTT against Olfr699 -1.16

z-score, active:
GGGCAAAAUAUAGCAAUGATT against Vmn1r233 -2.11
GGACCAAGUGGAAGAAGCATT against Nkx1-2 -2.02
GUCUACCAGAUCCUUCCCUTT against H2-Q8 -2.25
GGAAUCAAACUGGAUUGAUTT against Pi4k2b 2.01
GCAAUUCAGCUUAUAAGCATT against Mterf2 -2.79
GGACGACGACUUUUUAAAATT against Pnmal1 2.18
GGAAGAAAGAGAGGUGUGATT against Nxf2 -2.26
CCAUAUUGGCAAUCUCUAGTT against Khdc1a 2.15
GCCUUUCUUCUGUCAAUGATT against Olfr281 2.38
GAAAGUUUACGGGAAAUCUTT against Klf13 2.04
GGAAUUGUUAAUUGUGGGATT against Stau2 -2.25
GGAACUGAGCCAAGAAGCUTT against Prox2 -2.16
GGUUCAGUUUUGGCUGGCUTT against Olfr558 2.04
GGUGUUAGAUUCUUUGUAATT against Cst6 2.04
GCUCAGUUUAUACCAAAAUTT against Api5 -2.31
GGAAAACCAGCACAAUUUATT against Cadm1 2.49
GGAUAUGGAAGAAGUUGUGTT against Olfr1089 -2.2
CCAGAACGCGGAGCAAAUUTT against Sec63 2.13
GCACUGGACUUAGGAUGGUTT against Ankrd22 2.2
